Source: PubChem BioAssay (NCATS)
Inconclusive results are not listed. The source made the active and inactive calls. Unless noted, calls follow the shape of the dose curve; as a rule, active = well fitted curve in the direction sought with a large enough effect; inconclusive = small, poorly fitted or top-dose-only effect, or another doubt; inactive = no such curve, though single readings can be large; an effect the other way counts as inactive or inconclusive.

What was measured:
[1] = biological target: Cytochrome P450 3A4 (Homo sapiens) (UniProt P08684); assay: qHTS Assay for Activators of Cytochrome P450 3A4 (AID 885); also: nearly all actives have a fitted effect of over 65% in size
Method in brief: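 Human CYP3A4 dealkylates Luciferin-PPXE to luciferin, which luciferase detection converts to light. Substrate was at its KM (25uM), buffer 200mM KPO4, reaction 60 min at RT.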

[2] = Confirmation and Secondary Assay for Modulators of Hemoglobin Beta Chain Splicing at IVS2 654 locus (AID 910);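 also: per-well total GFP intensity by laser scanning cytometry after 2-day treatment; % of control where 0% means no effect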
Method in brief: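 HeLa cells stably carrying EGFP interrupted by mutant beta-globin IVS2-654 intron (CMV-driven) were treated with compound for 2 days at 37C; corrected splicing was scored as total peak GFP intensity per well (488 nm excitation, 500-520 nm emission).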

[3] = Confirmation and Secondary Assay for Modulators of Hemoglobin Beta Chain Splicing at IVS2 705 locus (AID 930);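 also: HeLa cells stably expressing the EGFP-705 splicing reporter; series mostly up to about 46 µM; % of control where 0% means no effect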
Method in brief: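 HeLa cells stably carrying EGFP interrupted by mutant beta-globin IVS2-705 intron (CMV-driven) were seeded at 500 cells/well, treated next day with compound for 2 days at 37C; corrected splicing restores EGFP, read as total peak GFP intensity per well.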

[4] = biological target: Cytochrome P450 2C9 (Homo sapiens) (UniProt P11712); assay: qHTS Assay for Inhibitors and Substrates of Cytochrome P450 2C9 (AID 883); also: % is scaled to controls: 0 for no effect and ±100 for the full control effect; nearly all actives have a fitted effect of over 60% in size
Method in brief: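 Human CYP2C9 (10nM) hydroxylated Luciferin-H (100uM, at its KM) to luciferin in 25mM KPO4. Compound was preincubated 10 min at 37C, then NADPH regeneration started a 60 min reaction at 37C. Luminescence was read after detection reagent, normalized to 57uM sulphaphenazole.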

[5] = biological target: Cytochrome P450 3A4 (Homo sapiens) (UniProt P08684); assay: qHTS Assay for Inhibitors and Substrates of Cytochrome P450 3A4 (AID 884); also: nearly all actives have a fitted effect of over 50% in size; also: potency is read from the fitted curve at half-maximal effect
Method in brief: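 Luminescent readout of luciferin produced by CYP3A4 (20 nM) dealkylation of Luciferin-PPXE, 25 uM (its KM). NADPH-driven reaction ran 60 min at RT after 10 min compound preincubation; data scaled to 57 uM ketoconazole as 100% inhibition.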

[6] = biological target: Cytochrome P450 2C19 (Homo sapiens) (UniProt P33261); assay: qHTS Assay for Inhibitors and Substrates of Cytochrome P450 2C19 (AID 899); conditions: recombinant CYP2C19, luciferin-H EGE luminescence; also: potency is read from the fitted curve at half-maximal effect; nearly all actives have a fitted effect of over 60% in size
Method in brief: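 Human CYP2C19 (5nM) with Luciferin-H EGE at 10uM (its KM) in 50mM KPO4 was preincubated with compound for 10 min at 37C. NADPH regeneration started a 60 min 37C reaction. Luciferin was read by luminescence, normalized to 57uM ketoconazole.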

[7] = Cellular Toxicity (caspase-3) H-4-II-E (AID 663);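 also: cells exposed to compound for 16 hr before readout; 0% = DMSO basal and 100% = 100 µM tamoxifen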
Method in brief: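 Caspase 3/7 activation measured in H-4-II-E cells in complete culture medium after 16 hr treatment at 37 °C, using luciferase-coupled substrate readout; AC50 values come from Hill-equation fits of normalized concentration-response data.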

[8] = Cellular Toxicity (caspase-3) Hek293 (AID 664);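 also: cells exposed to compound for 16 h at 37 °C before readout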
Method in brief: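 Luminescent Caspase-Glo 3/7 readout (aminoluciferin release) in HEK293 cells after 16 h compound treatment, 37 °C. Normalization: DMSO = basal, 100 uM tamoxifen = 100% stimulation. Concentration-response fitted with standard Hill equation for AC50.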

[9] = Cellular Toxicity (caspase-3) N2a (AID 665);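 also: compound exposure lasted 16 h at 37 °C before readout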
Method in brief: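 Luminescent Caspase-Glo 3/7 readout in N2a mouse neuroblastoma cells after 16 h compound exposure at 37 °C. Signal scaled to DMSO (basal) and 10 uM staurosporine (100%). Concentration-response fitted with Hill equation for AC50.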

[10] = Cellular Toxicity (caspase-3) NIH 3T3 (AID 666);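 also: 0% = DMSO basal and 100% = 100 µM tamoxifen stimulation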
Method in brief: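 NIH 3T3, 1000 cells/well, 5 hr settle then 16 hr compound at 37°C; Caspase-Glo 3/7, 20 min RT, luminescence. DMSO = basal, 100 uM tamoxifen = 100%. Hill-equation AC50, qHTS.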

[11] = Cellular Toxicity (caspase-3) Renal Proximal Tubule (AID 667);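 also: cells exposed to compound for 16 hours at 37 °C before detection; 0% = DMSO basal and 100% = 10 µM staurosporine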
Method in brief: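 AC50 derived by standard Hill fit of concentration-response data, normalized between DMSO basal and 10 uM staurosporine as 100% stimulation. Cells: primary rat kidney proximal tubule, 16 h treatment at 37 °C.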

[12] = Cell Viability - LYMP2-001 (AID 921);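 also: series mostly up to about 92 µM; cells exposed to compound for 24 h at 37 °C; 0% = DMSO only and full inhibition = tetraoctylammonium bromide control wells; nearly all actives have a fitted effect of over 70% in size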
Method in brief: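 Steps: seed 2500 lymphoblastoid cells/well; 5 hr, 37 C; add compound; 24 hr, 37 C; CellTiter-Glo reagent, 30 min room temperature; read luminescence. Concentration-response modeled by Hill equation for AC50.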

[13] = MultiTox-Fluor Cytotoxicity Assay - LYMP1-001 - Dead Cells (AID 946);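 also: 0% = DMSO and 100% = tetraoctylammonium bromide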
Method in brief: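 LYMP1-001 lymphoblastoid cells (2500/well) treated 16 h at 37 C. Dead-cell protease cleavage of bis-AAF-R110 read at Ex/Em 485/520. Normalized to DMSO and 15 uM tetraoctylammonium bromide; AC50 from Hill fits.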

[14] = MultiTox-Fluor Cytotoxicity Assay - LYMP1-001 - Live Cells (AID 947);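 also: 0% = DMSO only and full inhibition = tetraoctylammonium bromide control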
[15] = Cell Viability - LYMP1-002 - Assay at 16 hr (AID 948);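 also: 0% = DMSO alone and full effect = 92 µM tetraoctylammonium bromide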
Method in brief: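 Seed 2500 LYMP1-002 cells per well in complete medium and hold 5 hr at 37 C. Add compound across a concentration series and incubate 16 hr at 37 C. Add CellTiter-Glo, wait 30 min at room temperature, read luminescence.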

[16] = MultiTox-Fluor Cytotoxicity Assay - LYMP1-002 - Live Cells (AID 955);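 also: cells exposed to compound for 16 hours; % is scaled to controls: 0 for no effect and ±100 for the full control effect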
Method in brief: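 LYMP1-002 lymphoblastoid cells; 2500 cells/well; 16 hr compound exposure, 37 C; MultiTox-Fluor reagent 60 min RT; live-cell fluorescence Ex/Em=405/510; qHTS concentration-response, Hill-equation AC50; tetraoctylammonium bromide positive control.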

[17] = MultiTox-Fluor Cytotoxicity Assay - LYMP1-002 - Dead Cells (AID 960);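 also: 0% = DMSO and 100% = tetraoctylammonium bromide; nearly all actives have a fitted effect of over 60% in size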
Method in brief: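 Readout: fluorescence at 485/520 from cell-impermeant bis-AAF-R110 cleaved by proteases leaking from damaged cells. LYMP1-002 lymphoblastoid line, 16 hr compound treatment at 37 C, concentration-response in qHTS format; Hill-equation AC50 values.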

[18] = biological target: Guanine nucleotide-binding protein G(i) subunit alpha-1 (Homo sapiens) (UniProt P63096); assay: qHTS Assay for Inhibitors of RGS12 GoLoco Motif Activity (Green Fluorophore) (AID 879);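 also: 0% = labeled peptide with Gαi1 and full inhibition = labeled peptide alone without protein; negative values mean loss of peptide binding seen as reduced polarization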
Method in brief: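 A drop in FITC polarization marked displacement of the FITC-tagged RGS12 GoLoco peptide (10 nM) from Gαi1 (50 nM). Compounds were incubated 10 min at room temperature in Tris pH 7.5 buffer containing 150 mM NaCl, 0.1 mM GDP and 0.05% NP40; unlabeled peptide titration served as control.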

[19] = biological target: Pyruvate kinase (Leishmania mexicana) (UniProt Q27686); assay: qHTS Validation Assay for Inhibitors of Leishmania Mexicana Pyruvate Kinase (AID 945);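 also: 0% = DMSO only neutral control wells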
Method in brief: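 LmPYK E451W 0.2 nM; 0.5 mM PEP, 0.1 mM ADP, 7 mM MgCl2, 50 mM KCl, imidazole pH 7.2, 0.01% Tween 20, 0.05% BSA; 1 h RT; PKLight luminescence; DMSO-normalized.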

[20] = biological target: Pyruvate kinase PKM (Homo sapiens) (UniProt P14618); assay: qHTS Assay for Activators of Human Muscle Pyruvate Kinase (AID 954; active = well fitted curve in the direction sought with a large enough effect, not every such curve was filed as active;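 also: 0% = uninhibited enzyme and -100% = no enzyme or full thiadiazolimine inhibition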)
Method in brief: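 Compound pinned into substrate mix (0.5 mM PEP, 0.1 mM ADP), then 0.1 nM PKM2 added; 1 h, RT. Stop/detection luciferase reagent added, luminescence read. Normalized to no-inhibition and no-enzyme or reference-inhibitor controls.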

Chain of Cytochrome P450 3A4 (Homo sapiens) (P08684 whole entry, looked up): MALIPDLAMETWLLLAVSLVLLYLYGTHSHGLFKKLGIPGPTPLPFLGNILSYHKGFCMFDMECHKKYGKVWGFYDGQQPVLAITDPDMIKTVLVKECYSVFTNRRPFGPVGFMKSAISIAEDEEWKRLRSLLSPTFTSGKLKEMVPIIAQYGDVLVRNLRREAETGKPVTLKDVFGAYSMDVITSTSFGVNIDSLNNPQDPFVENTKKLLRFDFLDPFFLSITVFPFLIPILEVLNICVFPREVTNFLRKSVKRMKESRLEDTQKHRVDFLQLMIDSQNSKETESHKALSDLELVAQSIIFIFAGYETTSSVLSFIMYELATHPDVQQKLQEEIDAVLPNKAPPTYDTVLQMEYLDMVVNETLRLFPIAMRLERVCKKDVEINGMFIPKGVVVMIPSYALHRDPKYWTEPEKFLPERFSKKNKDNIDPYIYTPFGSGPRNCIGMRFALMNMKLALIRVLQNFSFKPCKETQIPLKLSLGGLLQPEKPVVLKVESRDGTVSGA
Chain of Cytochrome P450 2C19 (Homo sapiens) (P33261 whole entry, looked up): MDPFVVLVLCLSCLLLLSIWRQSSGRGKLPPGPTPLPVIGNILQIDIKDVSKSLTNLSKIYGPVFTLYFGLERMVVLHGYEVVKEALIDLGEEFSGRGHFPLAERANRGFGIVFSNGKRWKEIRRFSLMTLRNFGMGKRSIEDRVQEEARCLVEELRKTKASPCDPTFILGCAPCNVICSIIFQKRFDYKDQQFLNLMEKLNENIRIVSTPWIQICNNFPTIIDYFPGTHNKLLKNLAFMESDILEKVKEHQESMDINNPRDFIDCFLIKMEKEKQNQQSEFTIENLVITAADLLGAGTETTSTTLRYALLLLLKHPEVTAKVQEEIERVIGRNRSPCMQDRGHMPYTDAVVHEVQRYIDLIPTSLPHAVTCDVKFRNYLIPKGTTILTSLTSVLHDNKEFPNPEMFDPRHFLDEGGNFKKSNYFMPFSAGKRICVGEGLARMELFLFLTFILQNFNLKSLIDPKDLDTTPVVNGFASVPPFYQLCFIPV
Chain of Cytochrome P450 2C9 (Homo sapiens) (P11712 whole entry, looked up): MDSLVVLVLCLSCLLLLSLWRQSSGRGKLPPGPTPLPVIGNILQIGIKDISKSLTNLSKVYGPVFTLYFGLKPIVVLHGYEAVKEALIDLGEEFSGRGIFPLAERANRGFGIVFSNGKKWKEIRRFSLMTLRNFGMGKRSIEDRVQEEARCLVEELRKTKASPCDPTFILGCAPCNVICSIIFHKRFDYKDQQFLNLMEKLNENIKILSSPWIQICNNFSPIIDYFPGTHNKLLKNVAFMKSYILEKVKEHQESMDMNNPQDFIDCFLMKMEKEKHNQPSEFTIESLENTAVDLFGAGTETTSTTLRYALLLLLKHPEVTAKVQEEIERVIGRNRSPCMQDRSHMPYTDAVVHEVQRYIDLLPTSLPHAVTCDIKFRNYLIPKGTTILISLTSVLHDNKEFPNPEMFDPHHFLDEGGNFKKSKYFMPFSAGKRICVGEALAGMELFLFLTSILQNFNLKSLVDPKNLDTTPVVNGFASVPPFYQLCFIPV
Chain of Guanine nucleotide-binding protein G(i) subunit alpha-1 (Homo sapiens) (P63096 whole entry, looked up): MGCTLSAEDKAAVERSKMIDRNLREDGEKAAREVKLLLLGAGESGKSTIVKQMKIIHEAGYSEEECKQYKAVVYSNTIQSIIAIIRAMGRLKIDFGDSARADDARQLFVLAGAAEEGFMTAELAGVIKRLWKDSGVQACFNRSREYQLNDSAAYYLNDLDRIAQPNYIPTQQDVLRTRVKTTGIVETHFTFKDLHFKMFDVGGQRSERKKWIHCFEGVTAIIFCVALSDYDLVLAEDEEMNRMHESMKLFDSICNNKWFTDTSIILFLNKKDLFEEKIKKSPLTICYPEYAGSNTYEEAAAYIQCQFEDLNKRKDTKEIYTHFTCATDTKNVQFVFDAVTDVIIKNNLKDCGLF
Chain of Pyruvate kinase PKM (Homo sapiens) (P14618 whole entry, looked up): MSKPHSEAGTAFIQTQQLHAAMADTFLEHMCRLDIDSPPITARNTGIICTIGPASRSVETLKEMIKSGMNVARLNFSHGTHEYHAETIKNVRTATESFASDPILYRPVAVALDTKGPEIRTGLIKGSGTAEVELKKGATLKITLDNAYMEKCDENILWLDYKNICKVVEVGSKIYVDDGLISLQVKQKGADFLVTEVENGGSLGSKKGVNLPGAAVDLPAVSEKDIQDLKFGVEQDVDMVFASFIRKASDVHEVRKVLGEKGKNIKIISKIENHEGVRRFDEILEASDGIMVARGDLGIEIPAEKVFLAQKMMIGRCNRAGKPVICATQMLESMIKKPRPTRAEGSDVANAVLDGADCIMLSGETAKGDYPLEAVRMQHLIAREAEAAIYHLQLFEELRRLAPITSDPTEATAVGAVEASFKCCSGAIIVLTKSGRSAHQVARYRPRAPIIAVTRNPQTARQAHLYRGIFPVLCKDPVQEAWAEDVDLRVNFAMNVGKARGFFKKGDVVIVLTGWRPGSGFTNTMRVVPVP
Chain of Pyruvate kinase (Leishmania mexicana) (Q27686 2-499 E452W): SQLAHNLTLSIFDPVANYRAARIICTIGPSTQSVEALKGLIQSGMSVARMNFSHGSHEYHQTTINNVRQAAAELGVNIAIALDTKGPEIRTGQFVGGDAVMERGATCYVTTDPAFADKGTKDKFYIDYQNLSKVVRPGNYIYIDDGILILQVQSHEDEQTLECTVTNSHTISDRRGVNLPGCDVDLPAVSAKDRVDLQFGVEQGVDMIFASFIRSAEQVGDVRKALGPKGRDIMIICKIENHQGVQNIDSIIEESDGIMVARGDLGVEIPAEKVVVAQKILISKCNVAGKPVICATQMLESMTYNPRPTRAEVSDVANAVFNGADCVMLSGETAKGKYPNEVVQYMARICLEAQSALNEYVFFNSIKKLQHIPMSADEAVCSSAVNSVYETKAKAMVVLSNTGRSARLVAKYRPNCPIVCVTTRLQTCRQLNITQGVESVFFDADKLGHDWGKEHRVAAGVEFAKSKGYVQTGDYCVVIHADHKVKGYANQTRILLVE

CC(=O)c1cc2c(cc1O)OC(C)(C)C=C2
inactive: outcome [1] | outcome [2] | outcome [3]

COc1ccc2c(OC)c3ccoc3nc2c1OC
active: Potency [5] 12.6 µM | Potency [6] 10 µM
inactive: outcome [4] | outcome [1]

CC(C)C(N)C(=O)OCCOCn1cnc2c(=O)[nH]c(N)nc21 (stereo not given)
inactive: Potency [5] | outcome [3]

COc1ccc(C[C@H](N)C(=O)N[C@@H]2[C@H](O)[C@H](n3cnc4c(N(C)C)ncnc43)O[C@@H]2CO)cc1
inactive: outcome [1]

Cc1ccc(N)cc1O
inactive: outcome [7] | outcome [8] | outcome [9] | outcome [10] | outcome [11] | Potency [5] | outcome [12] | outcome [13] | outcome [14] | outcome [15] | outcome [16] | outcome [17]

CC(C)[N+]1(C)C2CCC1CC(OC(=O)C(CO)c1ccccc1)C2 (stereo not given)
inactive: outcome [2] | outcome [3]

Nc1ccccc1N
inactive: outcome [7] | outcome [8] | outcome [9] | outcome [10] | outcome [11] | outcome [13] | outcome [15] | outcome [16] | outcome [17]

CC(=O)O[C@H]1C(=O)[C@@]2(C)[C@H]([C@H](OC(=O)c3ccccc3)[C@]3(O)C[C@H](OC(=O)[C@H](O)[C@@H](NC(=O)c4ccccc4)c4ccccc4)C(C)=C1C3(C)C)[C@]1(OC(C)=O)CO[C@@H]1C[C@@H]2O
inactive: outcome [18] | outcome [19] | outcome [20]

Cc1ccccc1CN1C2=NCCN2C(=O)C2=C1CCN(Cc1ccccc1)C2
inactive: activity change, positive = activation [1] -40.7% [at 11.4 µM]

Nc1nc2c(ncn2[C@@H]2O[C@H](CO)[C@@H](O)[C@H]2O)c(=O)[nH]1
inactive: Potency [5]

CC(=O)O[C@@H]1CC(C)=C2[C@H]1[C@H](C)CC[C@H]2/C=C(\C)C(=O)O
inactive: outcome [7] | outcome [8] | outcome [9] | outcome [10] | outcome [11] | Potency [5] | outcome [12] | outcome [13] | outcome [14] | outcome [15] | outcome [16] | outcome [17]
